Screens from PubChem BioAssay.
This is a sample that favours compounds with a hit; in the whole collection about 12% have one here.
Lmaj promast: reduces viability of Leishmania major promastigotes | resazurin fluorescence viability | inhibition, % at 10 µM | 200,000 compounds, 9% hits; in the data active = inhibition above about 50%;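 also: promastigotes grown with compound for 44 hours at 28 °C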
ROMK mod: modulators of human ROMK potassium channel; 130,000 compounds, 2% hits; B-score at 10 µM; P48048; AID 1918; Tet-inducible ROMK, thallium flux fluorescence; actives lie on both sides;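 active = signal ratio slope over the read window, or its plate-corrected B-score, at least 3 SD from the plate mean, either direction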;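 also: B-score of the F/F0 ratio slope over 7 to 12 s after thallium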
Calpain2 inh: inhibitors of pig calpain II; 220,000 compounds, 0.37% hits; inhibition, % at 16 µM; AID 1236; purified calpain II, fluorogenic peptide substrate, 30 min;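 active = inhibition above about 50%, limit read from the data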
WT yeast gro inh: growth inhibition of WT yeast, mitochondrial fusion screen. mitochondrial fusion phenotypic screen, WT strain. inhibition, % at 10 µM. 190,000 compounds, 2.1% hits; in the data active = inhibition above about 58%; tested in S. cerevisiae
KCC2 mod: KCC2 (human) Cl- transport modulation; 190,000 compounds, 2.2% hits; AID 1456; KCC2 cells, thallium flux FluoZin-2 fluorescence; B-score of Tl+ flux slope (higher = more flux/activation; lower = inhibition) at 10 µM; Q9H2X9;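 active = thallium flux slope and its plate-corrected score both differing from the plate sample mean at a set confidence after two filtering rounds, in either direction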;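 also: slope of fluorescence scaled to starting intensity during 10 to 20 s after thallium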
* = called active by the depositor; i = inactive; / = no result given.

SMILES	Lmaj promast	ROMK mod	Calpain2 inh	WT yeast gro inh	KCC2 mod
CCOc1ccc(CCNC(=O)CSc2nn(-c3ccc(C)c(Cl)c3)c(=S)s2)cc1OCC	-6	0.73	-31	-7	-2
Cc1ccc(OCC(=O)Nc2nnc(C3CCCO3)s2)c(Br)c1 (stereo not given)	8	-0.41	-31	-2	/
Cc1ccc(-c2csc(/C(C#N)=C/Nc3ccccc3SC(F)(F)F)n2)c(C)c1	-6	0.046	1	-6	0.25
COc1cc(/C=N/N(C)C)ccc1OC(=O)c1cccs1	11	0.093	18	9	-1.4
COc1ccc(NC(=O)CCN2CCN(S(=O)(=O)c3cc(Cl)ccc3Cl)CC2)cc1	96*	-2.1	8	8	/
CCOc1cc(/C=C/c2nc3cc(C)c(C)cc3s2)ccc1OCC(=O)N1CCOCC1	86*	/	-110	-1	-0.12
Cc1ccc(SCC(=O)Nc2ccc(C(=O)Nc3ccc(O)cc3)cc2)cc1	-6	-0.32	-7	-9	1.3
O=C(CCCn1cnc([N+](=O)[O-])n1)Nc1ccc(Cl)cc1Cl	34	-0.032	19	1	0.21
CCn1nnnc1SCC(=O)Nc1nc2ccc(OC)cc2s1	86*	/	25	9	0.39
NNC(=O)CNC(c1ccccc1)c1cc(Br)ccc1NC(=O)c1cccc(Cl)c1 (stereo not given)	6	-1.2	-3	30	0.02
OCC1(CCc2ccccc2)CCN(Cc2c(F)ccc(F)c2F)CC1	2	-0.57	-11	-1	-0.33
COc1ccc(C(=O)NC(Nc2ccccc2)C(Cl)(Cl)Cl)cc1 (stereo not given)	99*	/	-2	-1	/
COc1ccccc1NS(=O)(=O)c1cc(NC(=O)c2ccc3c(c2)OCCO3)ccc1C	58*	-0.79	-32	44	1.2
COc1ccc(Nc2nnc(SCc3cn4c(C)cccc4n3)s2)cc1	-2	/	19	9	-1.2
Cc1ccc(NC(=O)c2cccc(S(=O)(=O)N(C)c3ccccc3)c2)cc1S(=O)(=O)N1CCOCC1	98*	/	-54	-10	-1.1
Cc1ccc(NC(/C=C/N(C)C)=C/C(=O)C(F)(F)F)c(C)c1	30	-0.56	26	80*	-1.4
CC1CCCC(C)N1CC(O)COCC1COc2ccccc2O1 (stereo not given)	52*	/	-14	-15	/
CC(C)CC1NC(=O)N(CC(=O)Nc2ccc3c(c2)CCC3)C1=O (stereo not given)	-5	-0.14	2	-9	0.2
O=C(OCC(=O)N1CCN(Cc2ccccc2)CC1)c1ccc(Cl)cc1	57*	-0.83	7	48	-1.3
COc1cccc(CN2CCNC(=O)C2CC(=O)NCCn2ccc3ccccc32)c1OC (stereo not given)	-9	/	-119	-10	0.48
CC(C)CCN1CCN(Cc2nc(-c3ccccc3)cs2)CC1CCO (stereo not given)	85*	-0.9	-12	6	-0.5
Fc1ccc(-c2csc3ncnc(N4CCc5ccccc5C4)c23)cc1	67*	-1.1	10	66*	0.18
COc1ccc(NS(=O)(=O)c2ccc(C)c(NC(=O)NC3CCCCC3)c2)cc1	99*	/	-21	2	0.069
Cc1c(/C=C(\C#N)c2nn(-c3ccccc3)c(N)c2C#N)c2ccccc2n1Cc1ccc(F)cc1	-1	-1.9	-182	-3	0.37
COc1ccc(Oc2ncc(CN3CCN(c4ccccc4)CC3)s2)cc1	-1	-0.73	18	28	-0.18
SMILES	Lmaj promast	ROMK mod	Calpain2 inh	WT yeast gro inh	KCC2 mod
O=C(Nc1nc(-c2ccccc2)c(-c2ccccc2)o1)c1ccc(F)cc1	20	/	3	17	/
CCNc1nc(NC(C)(C)C)nc(N2CCCC2)n1	80*	-1.1	-16	60*	0.72
Cc1ccc(-c2n[nH]c(=S)n2/N=C/c2ccc(C)s2)cc1	37	/	3	6	5.6*
COc1ccccc1N1CCN(CC(O)COCc2cccs2)CC1 (stereo not given)	-2	-0.3	-23	-4	1.3
S=C(NCCc1ccccc1)N1CCN(C(c2ccccc2)c2ccccc2)CC1	24	1.2	-9	27	0.13
O=C(NNC(=O)c1cc2cc(OC(F)(F)F)ccc2[nH]1)c1ccc(Cl)cc1	/	/	-21	/	-0.33
COc1ccc(N(CC(=O)N/N=C/c2ccc3c(c2)OCO3)S(=O)(=O)c2ccc(NC(C)=O)cc2)cc1	22	-1	-117	16	-0.45
Cc1onc(-c2ccccc2)c1C(=O)Nc1nc2c(s1)CCCC2	21	0.99	18	11	0.6
C[C@H](NC(=O)c1nc[nH]c1C(=O)NCCCCCNC(=O)OC(C)(C)C)C(=O)OCc1ccccc1	0	/	40	10	-4.4*
COc1ccc(/C=C2\SC(=O)N=C2N)cc1OC	53*	/	6	-3	-0.29
COc1cccc(NC(=S)N(Cc2ccccn2)Cc2ccccc2Cl)c1	62*	0.00066	10	68*	-0.4
CC(=O)Nc1sc(-c2ccccc2)nc1-c1ccccc1	12	/	-69	-1	0.046
COc1ccc(N(C(=O)c2ccc(Cl)cc2)C2=CC3CCC(C2)N3C)cc1 (stereo not given)	79*	-0.31	-30	0	0.64
COc1cc(C(=O)O)cc(Br)c1OC1CCCC1	-8	-0.41	17	4	1.3
